From PubChem BioAssay (NCI)
This is part of a sample that, as a whole, favours compounds with a hit. Of some 83,000 tested, about 20% had one in any assay.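 Negative percent growth values reflect cell death: -40 means 40% of the cells present at the start died, and -100 means all died.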 The source made the active and inactive calls. The calls were made as follows: active = growth percent below 10; inactive = the rest.

System: EKVX NSCLC
Assay: NCI-60 one-dose screen, 48 h (100 = growth as untreated, 0 = no growth, -100 = all killed)
Details: 10 µM unless noted

| Structure (SMILES) | growth |
| --- | --- |
| Nc1c(C(=O)Nc2cccc3ccccc23)sc2nc3c(cc12)COCC3 | 85.1% (inactive) |
| CN(C)C(CNc1oc(-c2cccc3ccccc23)nc1C#N)c1ccco1 (stereo not drawn) | 85.1% (inactive) |
| Cc1cnc(-c2ccc(-c3ccc(NC(=O)Nc4c(F)cc(F)cc4F)cc3F)c3c2C(=O)NC3)[nH]1 | 52% (inactive) |
| COc1ccc(-c2cc(C(=O)N3N=C(c4ccc(N)cc4)CC3c3ccc(OC)cc3)c3cc(OC)ccc3n2)cc1 (stereo not drawn) | 68.9% (inactive) |
| COc1cc([C@H](C)c2ccc3ccccc3c2)cc(OC)c1OC | 30.9% (inactive) |
| O=c1nc(-c2ccccc2)c2cc(-c3ccc(N4CCCC4)nc3)ccc2[nH]1 | 71.1% (inactive) |
| Cc1cccc2nc3c(n12)C(=O)C(=O)c1ccccc1-3 | 64.1% (inactive) |
| CC(=O)Nc1c(C(=O)Nc2ccccc2)sc2nc3c(cc12)C(OC(C)=O)CCC3 (stereo not drawn) | 99.6% (inactive) |
| CCN1CCN(c2ccc(NC(=O)Nc3nc4ccc(-c5ccccc5OC)cc4s3)cc2)CC1 | -68.4% (active) |
| Cc1cc(Cl)cc(CN(Cc2ccccc2)Cc2c(O)ccc3ccccc23)c1O | 99% (inactive) |
| COC1=CC=CC2(OC)C3(O)CCCc4cccc(c43)N3C(=O)COC132 (stereo not drawn) | 98.6% (inactive) |
| C=C1C(=O)O[C@H]2[C@H]1CC/C(COC(=O)N1CCC[C@H]1C(=O)Nc1ccc(OC)c(C(N)=O)c1O)=C\CC[C@@]1(C)O[C@@H]21 | 77% (inactive) |
| Cc1cc(C)nc(NS(=O)(=O)c2ccc(Nc3ccc4c5c(n(CCCN(C)C)c(=O)c4c3)-c3ccccc3C5=O)cc2)n1 | 90.5% (inactive) |
